Compounds with a hit are over-represented: about 3.4% of the library has one in this group of screens.
HSF1 inhib: HSF1 inhibitors in luciferase reporter cells, primary screen, cell-based, NIH3T3, luminescence | hit rate 0.77% among 300,000 | NIH3T3-HGL HSE-luciferase, MG132-induced, luminescence 8 h; stronger effect = lower value | AID 2098, 2009 | activity change, negative = inhibition, % at 7.5 µM (by protocol);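 active means more than half of replicate wells show activity change below -50%, luminescence cut by over half; inconclusive means some wells, but at most half, below -50%; inactive means no replicate well below -50%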;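 further: luciferase reports HSF-1 transcriptional activity via heat shock element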
esBAF inh: Bmi1 luciferase reporter increase in mESCs, primary screen, esBAF inhibitor project, mouse ES cells, Bmi1 luciferase knock-in, single point | 24 h; 100% = twice the neutral-well signal | reporter increase, % at 12.5 µM | hit rate 2% among 350,000 | AID 602393, 2012; in the data active means activation above about 40%; inconclusive means no clear call, values can overlap the other calls;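 further: a rise in the Bmi1 reporter signal indicates esBAF inhibition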
HSF-1 act: HSF-1 activators, primary screen, NIH3T3-HGL cells, MG132 stress, luminescence, single point; activation, % at 9 µM; AID 504408, 2011; hit rate 1.7% among 300,000; NIH3T3-HGL HSF-1 luciferase reporter, 8 h; 100% = twice DMSO control signal;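 active means mean replicate activation of at least 50% with a set share of replicates each reaching 50%; inconclusive means only one of those two conditions met; inactive means mean below 50% and too few replicates reaching it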
Vif imaging: HIV Vif self-association inhibitors, primary screen, imaging, HEK293T, single point. HEK293T cells, Vif self-association by quenched fluorescence, 24 h. inhibition, % at 7.49 µM. hit rate 0.35% among 340,000. AID 602346, 2012; in the data active means inhibition above about 50%, passing the limit was not always enough; inconclusive means no clear call, values can overlap the other calls; inactive means below about 31%
Large screens that a line does not name were inactive.

CC(C)=C1C2CCC1C1C(=O)N(c3nc(-c4ccccc4)c(C)s3)C(=O)C21 (configuration not stated)	HSF-1 act 74 (no result: esBAF inh)
CCN(CC(=O)Nc1ccc(NC(C)=O)cc1)Cc1c(O)ccc2cc(Br)ccc12	HSF-1 act 127
Cc1cc(C(F)(F)F)c(C#N)c(SCC(=O)NC(C)(C)C)n1	none
Cc1nc2ccc(C(=O)OCc3ccccc3Br)cc2nc1C	esBAF inh 102
CCCN1[C@@H]2c3ccc(-c4ccccc4OC)c(=O)n3C[C@@H]2[C@@H](CO)[C@@H]1C(=O)N1CCCCC1	none (no result: HSF1 inhib, HSF-1 act, Vif imaging)
Cc1ccc(-c2cnn(-c3cccc([N+](=O)[O-])c3)c2N)cc1	esBAF inh 83, HSF-1 act 60
O=C(NC1CCCCC1)C(c1cccs1)N(C(=O)c1ccco1)c1ccc2c(c1)OCCO2 (configuration not stated)	esBAF inh 78
CCOC(=O)CSc1nc(-c2ccncc2)ccc1C#N	HSF-1 act 64
COc1ccc(CCNC(=O)c2ccc(N(C)S(=O)(=O)c3ccc(C)cc3)cc2)cc1	HSF1 inhib -55 (no result: esBAF inh, Vif imaging)
CCOc1ccccc1NC(=O)c1nc(S(=O)(=O)Cc2cccc(C)c2)ncc1Cl	HSF1 inhib inconclusive
COc1ccccc1-c1nc(SCc2ccccn2)n[nH]1	esBAF inh 60
COc1ccc(NC(=O)N(C)C[C@@H]2Oc3ccc(NC(=O)Cc4ccccc4)cc3CC(=O)N([C@@H](C)CO)C[C@H]2C)cc1	none (no result: HSF1 inhib, HSF-1 act, Vif imaging)
O=C(NCc1ccco1)C(=O)NCC(c1ccco1)N1CCOCC1 (configuration not stated)	HSF1 inhib -69 (no result: esBAF inh)
COc1ccc2c(c1)C1OCCC1C(c1ccco1)N2 (configuration not stated)	HSF-1 act 56 (no result: esBAF inh)
CCCN(C)C[C@@H]1Oc2cc(C#CCC3CCCC3)ccc2S(=O)(=O)N([C@@H](C)CO)C[C@H]1C	none (no result: HSF1 inhib, HSF-1 act, Vif imaging)
CCOC(=O)CN1C(=O)S/C(=C/c2ccc(C)o2)C1=O	none
O=C(NCc1ccco1)c1cc2c(s1)CCCCC2	esBAF inh 57
O=C(CCl)Nc1ccccc1C(=O)c1ccccc1	HSF1 inhib -95 (no result: esBAF inh)
C[C@H](CO)N1C[C@H](C)[C@H](CN(C)C(=O)Nc2ccc3c(c2)OCO3)OCCCC[C@H](C)Oc2ccc(NC(=O)CCCCCC(=O)Nc3ccccc3N)cc2C1=O	none (no result: HSF1 inhib, HSF-1 act, Vif imaging)
COc1ccc(OC)c(NC(=O)c2nc(-c3ccccc3)oc2C)c1	Vif imaging 114
CN1CCN(C(=O)C2CCC(=O)N(CCc3cccc(F)c3)C2)CC1 (configuration not stated)	none (no result: esBAF inh)
CC(C)[C@@H](C)NC(=O)N(C)C[C@@H]1OCc2ccccc2-c2ccccc2C(=O)N([C@@H](C)CO)C[C@H]1C	none (no result: HSF1 inhib, HSF-1 act, Vif imaging)
O=C(COC(=O)/C=C/c1ccccc1)NCCC1=CCCCC1	none (no result: esBAF inh)
C[C@H](CO)N1C[C@H](C)[C@@H](CN(C)S(=O)(=O)c2cccs2)Oc2ccc(NC(=O)CCCCCC(=O)Nc3ccccc3N)cc2C1=O	none (no result: HSF1 inhib, HSF-1 act, Vif imaging)
CCc1ccc(N2C(=O)Cc3c2nc(N)c(C#N)c3N)cc1	esBAF inh 53
COc1ccc(OCc2cc(C(=O)NC(C)c3cnn(C)c3)no2)c(Cl)c1 (configuration not stated)	esBAF inh 54
Cc1ccc(S(=O)(=O)N(C)C[C@H]2Oc3ccc(NS(=O)(=O)c4cccs4)cc3C(=O)N([C@H](C)CO)C[C@H]2C)cc1	none (no result: HSF1 inhib, HSF-1 act, Vif imaging)
CO[C@@H]1CN(C)C(=O)c2ccc(NS(=O)(=O)c3cccc(C)c3)cc2OC[C@@H](C)N(Cc2cc(F)ccc2F)C[C@H]1C	none (no result: HSF1 inhib, HSF-1 act, Vif imaging)
CN(C)c1ccc(C(=O)Nc2cccc(S(=O)(=O)N3CCCC3)c2)cc1	esBAF inh 62 (no result: HSF1 inhib, HSF-1 act)
Cc1nc(NC(=O)c2ccccc2)sc1-c1csc(N)n1	esBAF inh 53
COc1ccc(C#Cc2c(-c3ccccc3)n(C)c3ccccc23)cc1	none (no result: HSF1 inhib, HSF-1 act)
CCCCc1nnc(NC(=O)C(C)Sc2nc(C)cc(=O)[nH]2)s1 (configuration not stated)	HSF-1 act 64 (no result: esBAF inh)
COc1ccc(C(=O)N2CCN(c3ccc(C(C)=O)cc3)CC2)cc1S(=O)(=O)N1CCCC1	esBAF inh 48 (no result: HSF1 inhib, HSF-1 act)
O=C(NC(=S)Nc1ccc(N2CCCCC2)cc1)c1ccco1	none
Clc1ccc(/C=N/Nc2nc(Cl)nc3ccccc23)cc1	esBAF inh 58
Cc1ccc(C(=O)NCC(=O)OCC(=O)c2cc(C)n(Cc3ccco3)c2C)cc1	none (no result: esBAF inh)
COc1cc(/C=C/C(=O)OCC(=O)N2CCCc3ccccc32)ccc1O	Vif imaging 68 (no result: HSF1 inhib, HSF-1 act)
Cc1ccc(S(=O)(=O)Nc2cccc3c2O[C@H](CN(C)C(=O)NC(C)C)[C@H](C)CN([C@H](C)CO)C3=O)cc1	none (no result: HSF1 inhib, HSF-1 act, Vif imaging)
O=[N+]([O-])c1ccc(N/N=C/c2cccnc2)cc1	none
COc1cc(NC(=O)c2ccc([N+](=O)[O-])o2)ccc1NC(=O)c1cccs1	HSF-1 act 127
Cc1noc(C)c1NC(=O)NCC[C@@H]1CC[C@@H](NC(=O)Nc2cccc(F)c2)[C@H](CO)O1	none (no result: HSF1 inhib, HSF-1 act, Vif imaging)
COc1cc(Cl)c(C)cc1NC(=O)CSc1ccc(C)cc1	HSF-1 act 80.3 (no result: esBAF inh)
O=C(CNC(=S)N(CCCN1CCOCC1)Cc1cccs1)NCc1ccc(Cl)cc1	none
C[C@H]1CN([C@@H](C)CO)C(=O)c2cc(C#Cc3ccccc3F)cnc2O[C@@H]1CN(C)C	none (no result: HSF1 inhib, HSF-1 act, Vif imaging)
COc1cccc(N2CCN(C(=O)c3ccc(CS(=O)c4ccc(C)cc4)o3)CC2)c1 (configuration not stated)	Vif imaging 56.3
CCN1C(=O)CC(N2CCN(c3ccc(C(=O)c4ccccc4)cc3)CC2)C1=O (configuration not stated)	esBAF inh 54.8, HSF-1 act inconclusive
Cn1cnc(S(=O)(=O)N[C@H]2C=C[C@H](CC(=O)NCC3CCCCC3)O[C@H]2CO)c1	none (no result: HSF1 inhib, HSF-1 act, Vif imaging)
COc1ccc(C(=O)Nc2cc(C)c(NC(=O)c3ccccn3)cn2)cc1	esBAF inh inconclusive
C[C@H]1CN([C@@H](C)CO)C(=O)Cc2cc(NC(=O)C3CC3)ccc2O[C@@H]1CN(C)Cc1ccccc1	none (no result: HSF1 inhib, HSF-1 act, Vif imaging)
O=C(c1cc2ccccc2[nH]1)N1O[C@@H]2C=C[C@H]1C2	esBAF inh 41.8 (no result: HSF1 inhib, HSF-1 act)
O=S(=O)(Nc1c(O)ccc2ccccc12)c1cccc2ccccc12	HSF1 inhib -89.8 (no result: esBAF inh)
CS(=O)(=O)c1nc(-c2ccccc2)cc(C(F)(F)F)n1	HSF1 inhib -97.7, Vif imaging inconclusive
O=C(COC(=O)c1cc(=O)[nH]c2ccccc12)NCc1ccc(F)cc1	none (no result: HSF1 inhib, HSF-1 act)
CN(c1ccc(O)cc1)S(=O)(=O)c1ccc2ccccc2c1	esBAF inh 58
O=S(=O)(NCc1cc(-c2ccccc2Cl)no1)c1ccccc1	none
COc1ccccc1NC(=S)N/N=C/c1cccc(C)c1	none (no result: esBAF inh)
COCn1c(-c2cccc(Br)c2)nc2ccccc21	Vif imaging inconclusive
CCOCCCNC(=O)c1cccc(OC2CCN(S(C)(=O)=O)CC2)c1	esBAF inh 67
Cc1ccc(-c2nc(C=Nc3ccccc3)c(O)o2)cc1	none (no result: esBAF inh)
CCOC(=O)c1ccc(NC(=O)C2CC3CCC2C3)cc1 (configuration not stated)	HSF-1 act 64 (no result: esBAF inh)
O=C(N/N=C/c1ccc(OC2CSC2)cc1)c1ccccc1	esBAF inh 67 (no result: Vif imaging)
CCCCn1nc2cc(C(=O)NCCc3cccs3)ccc2c1OCC	esBAF inh 41
CCCNC(=O)C[C@H]1C[C@H]2c3cc(NC(=O)CN(C)C)ccc3O[C@H]2[C@@H](CO)O1	none (no result: HSF1 inhib, HSF-1 act, Vif imaging)
COc1ccc(Nc2nc(Nc3ccc(OC)cc3)nc(-n3[nH]c(=O)c(C)c3C)n2)cc1	HSF1 inhib -63, Vif imaging 56
CCCCn1cnc2sc(-c3ccccc3)cc2c1=O	HSF-1 act 56 (no result: esBAF inh)
